# Experimental data reported in PubChem BioAssay (NCATS).
# Records with an inconclusive call do not appear. The source made the active and inactive calls. Unless noted, calls come from the whole dose curve; as a rule, active = well fitted curve in the direction sought with a large enough effect; inconclusive = small, poorly fitted or top-dose-only effect, or another doubt; inactive = no such curve, though single readings can be large; an effect the other way counts as inactive or inconclusive. Non-standard residues stand in square brackets, D forms with d. Residues, ends and D or L forms follow the SMILES beside them. *: point of attachment. Nva = CCC[C@H](N)C(=O)O; Cbz = O=C(OCc1ccccc1)*
# Legend:
# [1] = High-throughput drug toxicity screening in the BPDCN cell line Cal-1 (AID 1224825; call rule not given here); details: Cal-1 BPDCN cell viability, qHTS; at 45.8 µM (top of the series) unless noted
# Procedure, shortened: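 Cal-1 cells, 500 per well in phenol-red-free RPMI with 10% FBS, exposed to compounds for 48 hours at 37C, 5% CO2. Viability read by CellTiter-Glo luminescence; percent activity normalized to DMSO (100%) and 9.2 uM bortezomib final (0%).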
# [2] = qHTS assay for measurement of the activity of small molecule inhibitors on Zika virus induced Caspase-3 activity in human iPSC derived neural progenitor cells (hNPCs) (AID 1224857); note: % of control where 0% means no effect; nearly all actives have a fitted effect of over 65% in size
# Procedure, shortened: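 Pretreat hNPCs with compound 1 h; infect ZIKV 2 FFU/cell; 6 h 37 C, 5% CO2; Caspase-Glo 3/7, 30 min RT; luminescence; normalize to no-virus and virus-only wells.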
# [3] = qHTS assay for measurement of the activity of small molecule inhibitors on Zika virus induced Caspase-3 activity in human astrocytoma cells (AID 1224859);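 note: plate controls were ZIKV-infected untreated cells for no effect and uninfected cells for full effect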
# Procedure, shortened: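 Human SNB-19 astrocytoma cells in RPMI 1640 with 10% FBS receive compound one hour ahead of Zika virus at 2 FFU/cell. After 6 h infection, caspase-3/7 activity is detected by Caspase-Glo luminescence.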
# [4] = qHTS Screen of the MIPE 4.0 Collection Against Ewings Sarcoma (RDES) (AID 1259252); note: nearly all actives have a fitted effect of over 35% in size; note: potency is the fitted concentration of half-maximal effect
# Procedure, shortened: (§1)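 Log-phase cells in RPMI with 5% FBS attached for 4 h, then received compounds as a titration for 48 h at 37C, 5% CO2. Viability was read by CellTiter-Glo luminescence and normalized to DMSO and no-cell wells.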
# [5] = qHTS Screen of the MIPE 4.0 Collection Against Ewings Sarcoma (TC71) (AID 1259253); note: nearly all actives have a fitted effect of over 40% in size; note: potency is the fitted concentration of half-maximal effect
# Procedure, shortened: as §1
# [6] = qHTS Screen of the MIPE 4.0 Collection Against Ewings Sarcoma (EW8) (AID 1259255); note: nearly all actives have a fitted effect of over 35% in size; note: potency is the fitted concentration of half-maximal effect;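 for viability: 100% = DMSO-treated cells and 0% = medium-only wells without cells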
# Procedure, shortened: as §1
# [7] = qHTS Screen of the MIPE 4.0 Collection Against Ewings Sarcoma (TC32) (AID 1259256); note: nearly all actives have a fitted effect of over 45% in size; note: potency is the fitted concentration of half-maximal effect
# Procedure, shortened: as §1
# [8] = NS1 protein of Zika virus - qHTS assay to identify small molecule inhibitors in human HEK 293 cells (AID 1347053); note: nearly all actives have a fitted effect of over 55% in size; note: potency is the fitted concentration of half-maximal effect
# Procedure, shortened: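 Following 20 h seeding, HEK 293 cells took compound, then 1 h later ZIKV MR766 (MOI = 0.5). Incubation ran 24 h at 37 C before TR-FRET detection of NS1; a drop in signal indicates inhibition.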
# [9] = qHTS of pediatric cancer cell lines to identify multiple opportunities for drug repurposing: Primary screen for TC32 cells (AID 1347089); note: nearly all actives have a fitted effect of over 60% in size; note: potency is the fitted concentration of half-maximal effect
# Procedure, shortened: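 A viability screen of TC32 cells was run over 48 h, with primary MIPE doses spanning 0.78 nM–46 µM and NPC doses 0.59 nM–46 µM. ATP luminescence (CellTiter-Glo) served as the read-out.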
# [10] = qHTS of pediatric cancer cell lines to identify multiple opportunities for drug repurposing: Primary screen for SK-N-MC cells (AID 1347093); note: potency is the fitted concentration of half-maximal effect
# Procedure, shortened: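 Metabolically active cells were quantified by ATP-dependent luminescence (CellTiter-Glo, 15 min at room temperature) following 48 h treatment. Cells had been plated at 500-1,000 per well and settled for 5 h beforehand.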
# [11] = qHTS of pediatric cancer cell lines to identify multiple opportunities for drug repurposing: Primary screen for BT-37 cells (AID 1347094); note: potency is the fitted concentration of half-maximal effect
# Procedure, shortened: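 Following a 5-hour attachment period, cells at 500-1,000/well received compounds and were cultured for 48 hours. CellTiter-Glo was added and luminescence read to estimate viable, metabolically active cells.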
# [12] = qHTS of pediatric cancer cell lines to identify multiple opportunities for drug repurposing: Primary screen for A673 cells (AID 1347092); note: nearly all actives have a fitted effect of over 45% in size; note: potency is the fitted concentration of half-maximal effect
# Procedure, shortened: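 Titration-based qHTS on A673 cells: MIPE compounds spanned 11 points (0.78 nM to 46 µM final), NPC compounds 8 points (0.59 nM to 46 µM final). Viability after 48 h was measured by ATP luminescence.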
# [13] = P-glycoprotein substrates identified in KB-8-5-11 adenocarcinoma cell line, qHTS therapeutic library screen (AID 1346987); note: nearly all actives have a fitted effect of over 65% in size; note: potency is the fitted concentration of half-maximal effect
# Procedure, shortened: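 P-gp-mediated resistance screen: KB-8-5-11 cells treated 72 h with compounds in dose-response. CellTiter-Glo viability.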
# [14] = qHTS of pediatric cancer cell lines to identify multiple opportunities for drug repurposing: Primary screen for DAOY cells (AID 1347090); note: nearly all actives have a fitted effect of over 55% in size; note: potency is the fitted concentration of half-maximal effect
# Procedure, shortened: (§2)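 Viability measured as metabolically active cells via CellTiter-Glo luminescence following 48 hours of compound exposure, 11-point dilutions in confirmatory testing. 500-1,000 cells/well plated 5 hours before dosing; controls were DMSO and 2.3 µM bortezomib.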
# [15] = qHTS of pediatric cancer cell lines to identify multiple opportunities for drug repurposing: Primary screen for SJ-GBM2 cells (AID 1347091); note: potency is the fitted concentration of half-maximal effect
# Procedure, shortened: as §2
# [16] = P-glycoprotein substrates identified in KB-3-1 adenocarcinoma cell line, qHTS therapeutic library screen (AID 1346986); note: nearly all actives have a fitted effect of over 60% in size
# Procedure, shortened: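 Compounds were tested in dose-response against KB-3-1 and KB-8-5-11 cells at 37 degree C for 72 h, and viability was measured by luminescence. AC50 values came from curve fitting with class-based activity calls.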
SMILES,viability (% of control) [1] [%],Potency [2],Potency [3],Potency [4],Potency [5],Potency [6],Potency [7],Potency [8],Potency [9],Potency [10],Potency [11],Potency [12],Potency [13],Potency [14],Potency [15],Potency [16]
C=CC(=O)Nc1ccc2ncnc(Nc3ccc(OCc4cccc(F)c4)c(Cl)c3)c2c1,2.97,inactive,inactive,148 nM (active),1180 nM (active),2090 nM (active),833 nM (active),10500 nM (active),4660 nM (active),16.6 nM (active),15.3 nM (active),,,,,
c1cc(N[C@@H]2CCNC2)nc(-c2cnc3ccc(-c4cn[nH]c4)cn23)c1,3.36,inactive,inactive,16600 nM (active),26400 nM (active),16600 nM (active),23500 nM (active),,,4690 nM (active),,2960 nM (active),,,,
CCN(C(=O)c1c(O)c2c(Cl)cccc2n(C)c1=O)c1ccccc1,20.2,inactive,inactive,inactive,inactive,inactive,,inactive,inactive,,21700 nM (active),,inactive,inactive,inactive,
N=c1ccn2c(n1)O[C@H]1[C@@H](O)[C@@H](CO)O[C@H]12,11.2,inactive,inactive,332 nM (active),662 nM (active),1050 nM (active),372 nM (active),inactive,1040 nM (active),11800 nM (active),611 nM (active),372 nM (active),,,,
Oc1ccc(-c2ccc(-c3cc(Nc4cccc(CNC5CC5)c4)n[nH]3)cc2)c(O)c1,3.58,inactive,inactive,1480 nM (active),1870 nM (active),1870 nM (active),5900 nM (active),1180 nM (active),,372 nM (active),5440 nM (active),935 nM (active),,14800 nM (active),,
c1coc(CNc2ncnc3nc[nH]c23)c1,102,inactive,inactive,inactive,inactive,inactive,,inactive,inactive,inactive,inactive,inactive,inactive,inactive,,
Oc1ccc([C@@H]2Oc3ccc(O)cc3[C@@H]3CCC[C@@H]32)cc1,14.4,inactive,inactive,18700 nM (active),26400 nM (active),10500 nM (active),9350 nM (active),,,,,9350 nM (active),,,,
Cc1cncc2cccc(S(=O)(=O)N3CCCN(C(=O)CN)C[C@@H]3C)c12,36.2,inactive,inactive,8330 nM (active),14800 nM (active),2640 nM (active),1180 nM (active),inactive,10400 nM (active),,inactive,14800 nM (active),,,,
CC(C)n1cnc2c(NCCc3ccc(O)cc3)nc(-c3csc4ccccc34)nc21,2.43,inactive,inactive,2350 nM (active),4180 nM (active),13200 nM (active),4180 nM (active),26400 nM (active),,3320 nM (active),,1180 nM (active),,11800 nM (active),,
CCOC(=O)[C@@H](N)Cc1ccc(-c2cc(O[C@H](c3ccc(Cl)cc3-n3ccc(C)n3)C(F)(F)F)nc(N)n2)cc1,16.2,inactive,inactive,26400 nM (active),23500 nM (active),26400 nM (active),20900 nM (active),,inactive,16600 nM (active),,,,,,
Cn1cc(CNCC2CCN(c3ncc(C(=O)NO)cn3)CC2)c2ccccc21,4.24,inactive,inactive,33.2 nM (active),33.2 nM (active),33.2 nM (active),20.9 nM (active),,415 nM (active),66.2 nM (active),109 nM (active),74.3 nM (active),,235 nM (active),,
CCCCCCCN(CC)CCCC(O)c1ccc(NS(C)(=O)=O)cc1 (stereo not drawn),81.4,inactive,inactive,inactive,inactive,inactive,,inactive,inactive,inactive,inactive,,inactive,inactive,,
FC(F)c1nc2ccccc2n1-c1nc(N2CCOCC2)nc(N2CCOCC2)n1,37.8,inactive,inactive,235 nM (active),590 nM (active),3720 nM (active),118 nM (active),1870 nM (active),,,1090 nM (active),1180 nM (active),,,74.3 nM (active),
C=CCNc1c(O)cc2c(O)c1C[C@@H](C)C[C@H](OC)[C@@H](O)[C@@H](C)C=C(C)[C@H](OC(N)=O)[C@@H](OC)C=CC=C(C)C(=O)N2,6.05,inactive,inactive,,2350 nM (active),5900 nM (active),264 nM (active),inactive,1650 nM (active),1180 nM (active),217 nM (active),935 nM (active),6620 nM (active),,526 nM (active),
CC(=O)N[C@@H]1[C@H](O[C@@H]2c3ccc(c(Cl)c3)Oc3cc4cc(c3O[C@H]3O[C@H](CO)[C@@H](O)[C@H](O)[C@H]3NC(=O)CCCCCCCC(C)C)Oc3ccc(cc3Cl)C[C@H]3NC(=O)[C@H](N)c5ccc(O)c(c5)Oc5cc(O)cc(c5)[C@H](NC3=O)C(=O)N[C@H]4C(=O)N[C@H]3C(=O)N[C@@H]2C(=O)N[C@@H](C(=O)O)c2cc(O)cc(O[C@H]4O[C@H](CO)[C@@H](O)[C@H](O)[C@H]4O)c2-c2cc3ccc2O)O[C@H](CO)[C@@H](O)[C@@H]1O,104,inactive,inactive,,inactive,inactive,inactive,,inactive,inactive,,inactive,,inactive,inactive,inactive
CCC[C@@H](C=O)NC(=O)[C@H](CC(C)C)NC(=O)[C@H](CC(C)C)NC(=O)OCc1ccccc1 (Cbz-Leu-Leu-[Nva]-aldehyde),7.12,inactive,inactive,1180 nM (active),1320 nM (active),743 nM (active),,3320 nM (active),3700 nM (active),105 nM (active),,590 nM (active),,935 nM (active),296 nM (active),
CC(C)N(CC[C@H](c1ccccc1)c1cc(CO)ccc1O)C(C)C,101,inactive,inactive,,inactive,inactive,inactive,inactive,inactive,,inactive,inactive,inactive,inactive,inactive,inactive
C=C[C@@H]1CN2CCC1C[C@H]2[C@H](O)c1ccnc2ccc(OC)cc12 (stereo partly drawn),70,inactive,inactive,,inactive,inactive,inactive,,inactive,,inactive,inactive,inactive,inactive,inactive,
C[C@H](CCC(=O)O)[C@H]1CCC2C3C[C@H](O)[C@@H]4C[C@H](O)CC[C@]4(C)C3CC[C@@]21C (stereo partly drawn),120,inactive,inactive,,inactive,inactive,inactive,inactive,inactive,,inactive,inactive,inactive,inactive,inactive,
CCc1nc(-c2cccc(C)c2)c(-c2ccnc(NC(=O)c3ccccc3)c2)s1,25.7,inactive,inactive,,18700 nM (active),20900 nM (active),20900 nM (active),10500 nM (active),inactive,29600 nM (active),27300 nM (active),23500 nM (active),20900 nM (active),,18700 nM (active),
FC(F)(F)c1ccc(Nc2nc3ccc(Oc4ccnc(-c5ncc(C(F)(F)F)[nH]5)c4)cc3[nH]2)cc1,24.9,inactive,inactive,11800 nM (active),13200 nM (active),11800 nM (active),,,inactive,4180 nM (active),13700 nM (active),14800 nM (active),,18700 nM (active),16600 nM (active),
N#Cc1c(C2CCNCC2)cc(-c2c(O)cccc2OCC2CC2)nc1N,5.17,inactive,inactive,14800 nM (active),10500 nM (active),14800 nM (active),,inactive,,1050 nM (active),,18700 nM (active),,,,
COc1cc([C@@H]2c3cc4c(cc3[C@@H](O[C@@H]3O[C@@H]5CO[C@@H](c6cccs6)O[C@@H]5[C@H](O)[C@@H]3O)[C@H]3COC(=O)[C@H]23)OCO4)cc(OC)c1O,5.23,inactive,inactive,,148 nM (active),29.6 nM (active),inactive,296 nM (active),208 nM (active),93.5 nM (active),217 nM (active),372 nM (active),,,118 nM (active),
CO[C@@H]1[C@@H](O)[C@H](O)[C@@H](n2c3c(Cl)cccc3c3c4c(c5c6cccc(Cl)c6[nH]c5c32)C(=O)NC4=O)O[C@@H]1CO,5.01,inactive,inactive,,93.5 nM (active),105 nM (active),inactive,118 nM (active),294 nM (active),,273 nM (active),235 nM (active),,469 nM (active),166 nM (active),
COc1cc([C@@H]2c3cc4c(cc3[C@H](O)[C@H]3COC(=O)[C@@H]23)OCO4)cc(OC)c1OC,11.1,inactive,inactive,74.3 nM (active),187 nM (active),105 nM (active),,264 nM (active),739 nM (active),,,93.5 nM (active),,118 nM (active),66.2 nM (active),
